Assay results as given in PubChem BioAssay (NCATS).
Records with an inconclusive call do not appear. Where a call stands in place of a potency, no number is given. Activity calls are given as the source filed them. Unless noted, calls follow the shape of the full dose curve.

How the values were obtained:
[1] = qHTS for Inhibitors of the Functional Ribonucleoprotein Complex (vRNP) of Lassa (LASV) Arenavirus: LASV Primary Screen - GLuc reporter signal (AID 1347082; calls by dose curve; tested in HEK293 reporter line; also: nearly all actives have a fitted effect of over 60% in size)
[2] = qHTS for Inhibitors of the Functional Ribonucleoprotein Complex (vRNP) of Lassa (LASV) Arenavirus: Viability assay - alamar blue signal for LASV Primary Screen (AID 1347083; calls by dose curve; tested in HEK293 reporter line; also: nearly all actives have a fitted effect of over 80% in size)
[3] = qHTS for Inhibitors of the Functional Ribonucleoprotein Complex (vRNP) of Lymphocytic Choriomeningitis Arenaviruses (LCMV): Viability assay - alamar blue signal for LCMV Primary Screen (AID 1347085; calls by dose curve; tested in HEK293 reporter line; also: nearly all actives have a fitted effect of over 80% in size)
[4] = target: Nucleoprotein (Lymphocytic choriomeningitis virus (strain Armstrong)) (UniProt P09992); assay: qHTS for Inhibitors of the Functional Ribonucleoprotein Complex (vRNP) of Lymphocytic Choriomeningitis Arenaviruses (LCMV): LCMV Primary Screen - GLuc reporter signal (AID 1347086); also: nearly all actives have a fitted effect of over 70% in size
[5] = Cytotoxicity counterscreen for inhibitors of SARS-CoV-2 cell entry (AID 1645845); also: nearly all actives have a fitted effect of over 50% in size
Procedure, shortened: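 Expi293F/hACE2 cells seeded overnight; cpd pin-transferred in DMSO, 1 h preincubation, + media, 48 h 37 C 5% CO2; ATPLite 1step luminescence; normalized to cells and no cells.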

[6] = Primary qHTS to identify inhibitors of SARS-CoV-2 cell entry (AID 1645846); conditions: activity change, negative = inhibition: at 57.1 µM (top of the series) unless noted; also: nearly all actives have a fitted effect of over 45% in size
Procedure, shortened: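 Luminescence readout (Bright-Glo luciferase) 48 h after pseudoparticle addition. HEK293-ACE2 cells, 1500/well; compound pre-incubation 1 h; Normalized to spike PP and bald PP.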

[7] = tested on: CRL-7250; assay: qHTS assay to identify novel small-molecules to repurpose for Merkel cell carcinoma treatment (AID 1296009; active = well fitted curve in the direction sought with a large enough effect; an effect the other way counts as inactive or inconclusive; also: nearly all actives have a fitted effect of over 60% in size); conditions: MCC and control cell lines, CellTiter-Glo viability, 72 h; series mostly up to 92 µM
Procedure, shortened: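 qHTS format: cells treated with library compounds in DMSO across 8 (NPC) or 11 (MIPE) concentrations. Readout after 72 hr at 37 degree celsius was CellTiter-Glo luminescence.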

[8] = target: Alpha-galactosidase (Coffea arabica) (UniProt Q42656); assay: Counterscreen for Glucocerebrosidase Inhibitors: qHTS Assay for Coffee Bean alpha-Galactosidase at pH 4.5 (AID 957; active = well fitted curve in the direction sought with a large enough effect; an effect the other way counts as inactive or inconclusive)
Procedure, shortened: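 Coffee bean enzyme (2 nM) with 80 uM 4-methylumbelliferyl alpha-D-galactopyranoside in 50 mM citric acid, 0.005% Tween-20, pH 4.5, 20 min at room temperature; compounds 0.7 nM–77 uM. Stopped at pH 10, fluorescence 365/440 nm; AC50 from Hill fits.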

[9] = target: Alpha-galactosidase (Coffea arabica) (UniProt Q42656); assay: Counterscreen for Glucocerebrosidase Inhibitors: qHTS Assay for Coffee Bean alpha-Galactosidase at pH 5.9 (AID 998; active = well fitted curve in the direction sought with a large enough effect; an effect the other way counts as inactive or inconclusive)
Procedure, shortened: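 Green coffee bean enzyme (2 nM final) was incubated with compounds (0.7 nM–77 uM) and 4-methylumbelliferyl alpha-D-galactopyranoside (80 uM) in citrate buffer pH 5.9, 20 min at room temperature. High-pH stop; fluorescence 365/440 nm; AC50 from Hill fits.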

[10] = Validation screen for inhibitors of Lassa infection (AID 463096)
[11] = Inducers of the Endoplasmic Reticulum Stress Response (ERSR) in human glioma: Validation (AID 504836; active = well fitted curve in the direction sought with a large enough effect; an effect the other way counts as inactive or inconclusive)
Procedure, shortened: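 Stably transfected U87-MG human glioma cells carrying a GRP78-based luminescent sensor were seeded at 1000 cells/well, pin-dosed with compounds and incubated 16 h. Luciferase reagent was then added, and end-point luminescence was read after 10 min at room temperature.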

[12] = qHTS profiling of the MIPE4 collection as inhibitors of Plasmodium falciparum (3D7) proliferation (AID 743344; call rule not given here); conditions: P. falciparum 3D7 in erythrocytes, SYBR Green DNA fluorescence, 72 h; at 28.5 µM (top of the series) unless noted
Procedure, shortened: (§1)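 Erythrocytes infected with P. falciparum (0.3% parasitemia, 2.5% hematocrit) incubated with compounds 72 h at 37 C, 5% CO2. Lysis with saponin/Triton buffer containing SYBR Green I, overnight at room temperature in the dark; DNA fluorescence (485/535 nm) normalised to 0.29 uM artemisinin and DMSO.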

[13] = qHTS profiling of the MIPE4 collection as inhibitors of Plasmodium falciparum (DD2) proliferation (AID 743345; call rule not given here); conditions: P. falciparum Dd2 in erythrocytes, SYBR Green DNA, 72 h; at 28.5 µM (top of the series) unless noted
Procedure, shortened: as §1

[14] = qHTS profiling of the MIPE4 collection as inhibitors of Plasmodium falciparum (DD2) proliferation (Rep 2) (AID 743346; call rule not given here); conditions: P. falciparum Dd2 in erythrocytes, SYBR Green DNA, 72 h; at 28.5 µM (top of the series) unless noted
Procedure, shortened: as §1

[15] = qHTS profiling of the MIPE4 collection as inhibitors of Plasmodium falciparum (HB3) proliferation (AID 743347; call rule not given here); conditions: P. falciparum HB3 in erythrocytes, SYBR Green DNA, 72 h; at 28.5 µM (top of the series) unless noted
Procedure, shortened: as §1

[16] = target: Bile acid receptor (Homo sapiens) (UniProt Q96RI1); assay: qHTS assay for small molecule agonists of farnesoid X receptor signaling (AID 588527); conditions: HEK293T FXR-UAS-bla, beta-lactamase ratio, 16 h; activation: stronger effect = higher value
Procedure, shortened: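 Quantitative HTS used FXR-UAS-bla HEK293T cells with 16 h compound incubation at 37 C. EC50 values came from concentration-response curves normalized to chenodeoxycholic acid.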

[17] = target: Peroxisome proliferator-activated receptor delta (Homo sapiens) (UniProt Q03181); assay: qHTS assay for small molecule agonists of peroxisome proliferator-activated receptor delta signaling (AID 588534)
Procedure, shortened: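 Cells carrying a PPAR-delta beta-lactamase reporter were treated with compounds for 18 h at 37 °C in agonist mode. CCF4 fluorescence was read after 2 h; EC50 and efficacy from Hill fits.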

[18] = target: ATP-dependent 6-phosphofructokinase (Trypanosoma brucei brucei) (UniProt O15648); assay: qHTS Validation Assay to Find Inhibitors of T. brucei phosphofructokinase (AID 485368; active = well fitted curve in the direction sought with a large enough effect; an effect the other way counts as inactive or inconclusive); conditions: T. brucei PFK enzyme assay, qHTS 7-point titration; at 57.5 µM (top of the series)
Procedure, shortened: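 Activity was normalized between 1x (1.25 nM) PFK wells as no inhibition and enzyme-free wells as full inhibition, from luminescence after ADP-Glo detection of ADP made from 0.5 mM F6P and 0.1 mM ATP over 45 min.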

[19] = target: Ubiquitin carboxyl-terminal hydrolase 1 (Homo sapiens) (UniProt O94782); assay: Inhibitors of USP1/UAF1: Pilot qHTS (AID 504865; active = well fitted curve in the direction sought with a large enough effect; an effect the other way counts as inactive or inconclusive;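 also: rhodamine fluorescence freed from ubiquitin-rhodamine substrate followed over time; top concentration of the series differs between compounds; nearly all actives have a fitted effect of over 35% in size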)
Procedure, shortened: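 USP1/UAF1 complex (1nM) preincubated with compound 15 min at room temperature, then Ub-Rho substrate (150nM final) added. Fluorescence read kinetically at 480/540 nm, 6 reads every 60 seconds. Buffer: 50mM HEPES pH 7.8, 0.5mM EDTA, 0.1 mg/ml BSA, 1mM TCEP, 0.01% Tween-20.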

[20] = S16 Schwann cell PMP22 intronic element beta-lactamase assay (AID 624044); also: nearly all actives have a fitted effect of over 15% in size
Procedure, shortened: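 Rat S16 Schwann cells with beta-Lac driven by a PMP22 intronic element, compound-treated 24 h at 37 °C. LiveBLAzer FRET B/G read: 460 nm normalized to potassium clavulanate vs DMSO; 535 nm FRET as viability; concentration-effect curves classified.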

[21] = HTS Assay for Allosteric Antagonists of the Human D2 Dopamine Receptor: Hit Validation in HTRF (AID 624455; active = well fitted curve in the direction sought with a large enough effect; an effect the other way counts as inactive or inconclusive;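 also: stable D1 dopamine receptor cell line scored for blocking the D1 response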)
Procedure, shortened: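 Hit validation in cells stably expressing the D1 dopamine receptor, run in HTRF format. Compounds were tested for their ability to inhibit the D1-mediated response.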

[22] = target: Arylsulfatase A (Homo sapiens) (UniProt P15289); assay: qHTS screen for enhancers of Arylsulfatase A (ASA1): LOPAC Validation Assay (AID 720538; active = well fitted curve in the direction sought with a large enough effect; an effect the other way counts as inactive or inconclusive)
Procedure, shortened: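 SV40-transformed skin fibroblasts from an MLD patient (ASA-I179S) were treated with compounds for 48h at 37 degree C, then lysed with 0.5mM pNCS final substrate for 14h at room temperature; NaOH stop, fluorescence read (Ex=525 nm; Em=598 nm).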

Nucleoprotein (Lymphocytic choriomeningitis virus (strain Armstrong)), sequence (P09992 whole entry, looked up): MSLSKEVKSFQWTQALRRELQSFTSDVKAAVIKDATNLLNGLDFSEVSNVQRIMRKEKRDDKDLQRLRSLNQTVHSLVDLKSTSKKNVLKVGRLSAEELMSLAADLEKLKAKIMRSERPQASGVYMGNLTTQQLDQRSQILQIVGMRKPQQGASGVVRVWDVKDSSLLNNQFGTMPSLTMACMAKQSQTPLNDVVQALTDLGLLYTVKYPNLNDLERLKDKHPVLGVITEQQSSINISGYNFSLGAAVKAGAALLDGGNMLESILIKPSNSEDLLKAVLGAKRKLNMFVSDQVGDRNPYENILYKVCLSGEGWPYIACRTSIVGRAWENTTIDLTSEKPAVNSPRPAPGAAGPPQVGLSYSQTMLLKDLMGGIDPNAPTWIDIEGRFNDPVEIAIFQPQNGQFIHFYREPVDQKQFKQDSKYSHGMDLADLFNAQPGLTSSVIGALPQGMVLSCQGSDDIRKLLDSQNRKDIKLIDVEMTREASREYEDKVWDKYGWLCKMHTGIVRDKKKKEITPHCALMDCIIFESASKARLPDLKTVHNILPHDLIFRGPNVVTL
Alpha-galactosidase (Coffea arabica), sequence (Q42656 whole entry, looked up): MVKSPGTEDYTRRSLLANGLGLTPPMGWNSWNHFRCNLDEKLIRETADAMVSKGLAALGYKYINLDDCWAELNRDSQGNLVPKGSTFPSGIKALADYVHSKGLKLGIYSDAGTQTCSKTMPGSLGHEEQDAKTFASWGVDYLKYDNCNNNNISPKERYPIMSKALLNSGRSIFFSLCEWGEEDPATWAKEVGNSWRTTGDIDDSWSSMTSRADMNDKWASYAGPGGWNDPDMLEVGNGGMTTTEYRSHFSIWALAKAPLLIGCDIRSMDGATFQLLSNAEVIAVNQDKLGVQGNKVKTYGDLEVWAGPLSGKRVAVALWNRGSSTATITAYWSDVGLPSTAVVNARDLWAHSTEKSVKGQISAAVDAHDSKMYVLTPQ
Ubiquitin carboxyl-terminal hydrolase 1 (Homo sapiens), sequence (O94782 whole entry, looked up): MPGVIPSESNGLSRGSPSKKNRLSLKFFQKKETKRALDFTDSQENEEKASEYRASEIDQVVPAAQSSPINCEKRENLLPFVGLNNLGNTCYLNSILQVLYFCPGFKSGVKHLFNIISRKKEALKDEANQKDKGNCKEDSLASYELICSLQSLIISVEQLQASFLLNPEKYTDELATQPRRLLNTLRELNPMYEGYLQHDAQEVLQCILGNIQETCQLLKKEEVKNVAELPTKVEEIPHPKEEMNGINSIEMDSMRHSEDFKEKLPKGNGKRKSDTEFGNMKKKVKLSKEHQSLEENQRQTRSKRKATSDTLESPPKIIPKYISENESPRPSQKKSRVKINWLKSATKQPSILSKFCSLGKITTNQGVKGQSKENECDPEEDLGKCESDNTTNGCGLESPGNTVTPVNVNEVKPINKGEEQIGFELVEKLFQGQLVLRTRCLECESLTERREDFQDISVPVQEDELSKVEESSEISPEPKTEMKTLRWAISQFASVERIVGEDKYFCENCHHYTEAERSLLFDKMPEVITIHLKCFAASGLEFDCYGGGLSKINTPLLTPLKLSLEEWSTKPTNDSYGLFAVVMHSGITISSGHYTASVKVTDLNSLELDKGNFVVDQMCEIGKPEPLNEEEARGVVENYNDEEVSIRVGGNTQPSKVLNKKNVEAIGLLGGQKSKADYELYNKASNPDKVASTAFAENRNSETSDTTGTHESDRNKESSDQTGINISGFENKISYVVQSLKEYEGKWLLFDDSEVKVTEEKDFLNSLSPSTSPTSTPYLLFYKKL
Arylsulfatase A (Homo sapiens), sequence (P15289 whole entry, looked up): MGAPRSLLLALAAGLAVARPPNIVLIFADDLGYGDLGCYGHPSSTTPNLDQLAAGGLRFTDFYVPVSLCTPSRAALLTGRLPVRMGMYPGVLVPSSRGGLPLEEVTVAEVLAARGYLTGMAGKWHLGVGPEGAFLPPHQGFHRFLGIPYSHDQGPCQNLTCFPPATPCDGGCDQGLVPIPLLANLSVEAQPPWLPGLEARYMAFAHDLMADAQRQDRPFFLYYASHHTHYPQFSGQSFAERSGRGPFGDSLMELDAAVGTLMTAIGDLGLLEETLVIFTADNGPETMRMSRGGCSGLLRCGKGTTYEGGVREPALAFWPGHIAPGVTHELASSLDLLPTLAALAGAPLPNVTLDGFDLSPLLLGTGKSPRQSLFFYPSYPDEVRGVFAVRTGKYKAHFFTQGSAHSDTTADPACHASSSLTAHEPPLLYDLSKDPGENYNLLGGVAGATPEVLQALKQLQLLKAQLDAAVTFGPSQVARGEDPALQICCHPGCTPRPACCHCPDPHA
ATP-dependent 6-phosphofructokinase (Trypanosoma brucei brucei), sequence (O15648 whole entry, looked up): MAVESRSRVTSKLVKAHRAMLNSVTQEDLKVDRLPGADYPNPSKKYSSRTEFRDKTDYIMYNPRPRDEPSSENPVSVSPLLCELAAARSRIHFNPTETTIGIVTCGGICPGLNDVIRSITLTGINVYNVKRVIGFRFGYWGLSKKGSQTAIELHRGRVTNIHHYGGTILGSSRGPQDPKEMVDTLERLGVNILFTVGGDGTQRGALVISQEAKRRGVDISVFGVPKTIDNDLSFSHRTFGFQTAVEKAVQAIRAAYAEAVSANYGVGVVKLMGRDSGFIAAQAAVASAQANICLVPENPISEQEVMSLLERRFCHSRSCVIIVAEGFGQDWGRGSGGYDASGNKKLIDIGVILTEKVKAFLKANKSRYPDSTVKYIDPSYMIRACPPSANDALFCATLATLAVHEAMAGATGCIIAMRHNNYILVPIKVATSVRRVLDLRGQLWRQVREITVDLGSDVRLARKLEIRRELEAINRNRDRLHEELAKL
Bile acid receptor (Homo sapiens), sequence (Q96RI1 whole entry, looked up): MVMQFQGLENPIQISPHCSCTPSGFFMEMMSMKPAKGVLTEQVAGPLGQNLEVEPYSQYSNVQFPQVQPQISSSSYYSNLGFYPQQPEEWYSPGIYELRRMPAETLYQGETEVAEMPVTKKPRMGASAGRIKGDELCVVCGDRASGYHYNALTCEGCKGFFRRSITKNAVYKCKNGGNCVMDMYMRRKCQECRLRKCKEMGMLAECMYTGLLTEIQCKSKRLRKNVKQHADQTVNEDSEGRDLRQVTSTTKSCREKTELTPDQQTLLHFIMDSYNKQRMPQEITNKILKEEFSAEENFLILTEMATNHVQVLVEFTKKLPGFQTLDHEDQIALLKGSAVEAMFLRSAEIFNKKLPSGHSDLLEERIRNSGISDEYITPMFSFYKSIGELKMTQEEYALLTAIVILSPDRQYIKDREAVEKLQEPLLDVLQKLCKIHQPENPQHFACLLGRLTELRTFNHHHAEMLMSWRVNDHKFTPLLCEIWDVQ
Peroxisome proliferator-activated receptor delta (Homo sapiens), sequence (Q03181 whole entry, looked up): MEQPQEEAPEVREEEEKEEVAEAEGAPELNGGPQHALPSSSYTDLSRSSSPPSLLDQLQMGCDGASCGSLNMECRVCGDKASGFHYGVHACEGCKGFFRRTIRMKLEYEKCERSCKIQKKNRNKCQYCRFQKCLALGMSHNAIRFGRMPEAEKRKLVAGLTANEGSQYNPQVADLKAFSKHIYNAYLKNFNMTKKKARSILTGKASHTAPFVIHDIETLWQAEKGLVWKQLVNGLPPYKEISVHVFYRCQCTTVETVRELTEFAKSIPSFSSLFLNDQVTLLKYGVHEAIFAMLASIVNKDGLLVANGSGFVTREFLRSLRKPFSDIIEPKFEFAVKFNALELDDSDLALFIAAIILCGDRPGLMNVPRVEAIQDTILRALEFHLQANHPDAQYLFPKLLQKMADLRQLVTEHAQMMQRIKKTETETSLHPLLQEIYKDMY

With `O=c1[nH]c(=O)n(C2CCCO2)cc1F` (stereo unspecified) the Potency [1] was “inactive”, the Potency [2] was “inactive” and the Potency [3] was “inactive”. The Potency [4] was “inactive”, the Potency [5] was “inactive” and the activity change, negative = inhibition [6] was -6.03%. For the same molecule, the Potency [7] was “inactive”.
In the case of `O=[N+]([O-])c1ccc(-c2nc(-c3ccc(F)cc3)c(-c3ccncc3)[nH]2)cc1`, the outcome [8] is reported as “inactive”, the outcome [9] is reported as “inactive” and the Potency [10] is reported as “inactive”. The outcome [11] was “inactive”, the Potency [1] was “inactive” and the Potency [2] was “inactive”. The Potency [3] was “inactive”, the Potency [4] was “inactive” and the Potency [7] was “inactive”.
In the case of `O=C(CN1C(=O)C2(CCCC2)NC[C@H]1c1cc(F)cc(F)c1)Nc1ccc2c(c1)C[C@@]1(C2)C(=O)Nc2ncccc21`, the Potency [1] is reported as “inactive”, the Potency [2] is reported as “inactive” and the Potency [3] is reported as “inactive”. For the same molecule, the Potency [4] was “inactive”, the Potency [5] was “inactive” and the activity change, negative = inhibition [6] was -13.1%. The Potency [7] was “inactive”.
With `CC1CNc2c(cccc2S(=O)(=O)N[C@@H](CCCN=C(N)N)C(=O)N2CC[C@@H](C)C[C@@H]2C(=O)O)C1` (stereo partly specified) the Potency [1] was “inactive”, the Potency [2] was “inactive” and the Potency [3] was “inactive”. For the same molecule, the Potency [4] was “inactive”, the Potency [5] was “inactive” and the activity change, negative = inhibition [6] was -11.7%. The Potency [7] was “inactive”.
With `O=C(Nc1nc2ccccc2n1CCN1CCOCC1)c1cccc([N+](=O)[O-])c1` the outcome [11] was “inactive”, the Potency [1] was “inactive” and the Potency [2] was “inactive”. The Potency [3] was “inactive”, the Potency [4] was “inactive” and the Potency [5] was “inactive”. For the same molecule, the activity change, negative = inhibition [6] was -0.348% and the Potency [7] was “inactive”.
With `CCN1C[C@H](C)n2c(c(O)c3c(=O)n(Cc4ccc(F)c(Cl)c4)nc(C(=O)NC)c32)C1=O` the parasite growth, % of DMSO control [12] was 43.2%, the parasite growth remaining, % of DMSO control (lower = more inhibition) [13] was 55.9% and the parasite growth, % of control (lower = inhibition) [14] was 45.4%. The growth, % of control [15] was 48.6%, the Potency [1] was “inactive” and the Potency [2] was “inactive”. For the same molecule, the Potency [3] was “inactive”, the Potency [4] was “inactive” and the Potency [7] was “inactive”.
In the case of `COc1ccc2c(OCc3nnc4ccc(-c5ccccc5)nn34)ccnc2c1`, the Potency [1] is reported as “inactive”, the Potency [2] is reported as “inactive” and the Potency [3] is reported as “inactive”. The Potency [4] was “inactive”, the Potency [5] was “inactive” and the activity change, negative = inhibition [6] was -13.2%. For the same molecule, the Potency [7] was “inactive”.
Work on `CN1[C@H]2CC(OC(=O)[C@@H](CO)c3ccccc3)C[C@H]1[C@H]1O[C@H]12` (stereo partly specified) yielded a parasite growth, % of DMSO control [12] of 96.6%, a parasite growth remaining, % of DMSO control (lower = more inhibition) [13] of 107% and a parasite growth, % of control (lower = inhibition) [14] of 72.3%. For the same molecule, the Potency [1] was “inactive”, the Potency [2] was “inactive” and the Potency [3] was “inactive”. For the same molecule, the Potency [4] was “inactive” and the Potency [7] was “inactive”.
With `Cc1cc(O)c2c(c1)C(=O)c1cccc(O)c1C2=O` the activation [16] was -2.98% (inactive), the Potency [17] was “inactive” and the Potency [1] was “inactive”. The Potency [2] was “inactive”, the Potency [3] was “inactive” and the Potency [4] was “inactive”. For the same molecule, the Potency [5] was “inactive”, the activity change, negative = inhibition [6] was -17% and the Potency [7] was “inactive”.
In the case of `Nc1[nH]nc2nnc(-c3c(-c4ccccc4)nn4ccccc34)cc12`, the Potency [1] is reported as “inactive”, the Potency [2] is reported as “inactive” and the Potency [3] is reported as “inactive”. For the same molecule, the Potency [4] was “inactive”, the Potency [5] was “inactive” and the activity change, negative = inhibition [6] was -11.3%. For the same molecule, the Potency [7] was “inactive”.
In the case of `COc1cc2c(cc1OC)C1CC(=O)C(CC(C)C)CN1CC2` (stereo unspecified), the outcome [18] is reported as “inactive”, the outcome [11] is reported as “inactive” and the Potency [19] is reported as “inactive”. The Potency [20] was “inactive”, the outcome [21] was “inactive” and the Potency [22] was “inactive”. The Potency [1] was “inactive”, the Potency [2] was “inactive” and the Potency [3] was “inactive”. The Potency [4] was “inactive”, the Potency [5] was “inactive” and the activity change, negative = inhibition [6] was -3.6%. For the same molecule, the Potency [7] was “inactive”.
